In PubChem BioAssay AID1626 (SRMLSC, 2009):
Hit rate of the full screen: of about 220,000 compounds, about 2,000 (0.91%) were called active. Inconclusive results (about 2%) are left out. Not all results are given here. Measured potencies and affinities stand elsewhere. Values without a mark were called inactive. No stated cut-off is given here; in the data, inconclusive means inhibition above about 80% without an active follow-up result; inactive means below that; test concentration not stated here.

Assay: M. tuberculosis H37Rv growth inhibitors, H37Rv strain (AID 1626);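 further: bacteria incubated seven days before Alamar blue readout; 0% = bacteria only wells and 100% = bacteria with antibiotic wells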
Conditions: stronger effect = higher value, concentration not given here

SMILES	inhibition [%]
O=C(/C=C/c1ccccc1[N+](=O)[O-])N1CCN(c2ccccc2F)CC1	4.82
O=C(O)c1ccc(S(=O)(=O)N2CCC(c3nc(-c4ccccc4Cl)no3)CC2)cc1	-8.76
O=C(COC(=O)/C=C/c1ccc(Br)o1)Nc1ccccc1F	8.52
Cc1ccc(C2=NC(=O)/C(=C/c3cc(O)c(O)c(Br)c3)S2)cc1	-2.49
Cn1ncc2c(NCc3cccc(C(F)(F)F)c3)c(C(=O)O)cnc21	-1.6
CCN(CC)C1CCN(C(=O)CCc2nnc(CCCCc3ccccc3)o2)C1 (configuration not stated)	-6.99
Cc1csc2c(N3CCN(C(=O)c4ccc(C(C)(C)C)cc4)CC3)ncnc12	5.47
CCCC(=O)Nc1cc(-c2nn(C)c(=O)c3ccccc23)ccc1N1CCOCC1	-6.76
CCCn1c(N)c(C(=O)CN2CCc3ccccc3C2)c(=O)n(C)c1=O	0.315
CC(=O)Nc1ccc(OCC(O)Cn2c(C)nc3ccccc32)cc1 (configuration not stated)	5.23
O=C(OC1CCCCC1=O)c1cc(Cl)ccc1[N+](=O)[O-] (configuration not stated)	-3.33
Cc1ccc(NC2(c3nnnn3-c3c(C)cccc3C)CCCCC2)cc1	16.4
CCOC(=O)c1csc(COc2ccc(OC)cc2)n1	-4.8
CC(=O)c1csc(COc2ccccc2)n1	-10.3
Cc1cccc2nc(CSc3nnc(N)s3)cn12	0.64
Cc1ccc(C(=O)N/C(=C/c2ccc(-c3ccc(Br)cc3)o2)C(=O)NC2CCS(=O)(=O)C2)cc1 (configuration not stated)	2.02
CCNc1ccc(C(=O)OCC)cc1NC(=O)c1cc(S(=O)(=O)N2CCOCC2)ccc1C	0.89
O=C(CN1CC(=O)Oc2ccccc21)NCc1ccco1	0.53
CCc1cc(-c2n[nH]c(C)c2-c2nc(C)cs2)c(O)cc1OC	4.46
Cc1nn(Cc2ccccc2)c(Cl)c1C(=O)NC1CCCc2ccccc21 (configuration not stated)	12.6
CCCNC(=O)C1CC(=O)N(c2ccc(OCC(=O)Nc3cc(C)cc(C)c3)cc2)C1 (configuration not stated)	-2.31
O=[N+]([O-])/C=C/c1c(OCc2ccccc2)ccc2ccccc12	42
CCOC(=O)COc1ccccc1/C=C\[N+](=O)[O-]	11.3

SMILES	inhibition [%]
O=C(CSc1nnc(Cc2cc(=O)[nH]c(=O)[nH]2)n1-c1ccc(Cl)cc1)NC1CCCC1	-1.17
COc1cccc(C2=CC(c3ccc(OC)c(OC)c3OC)n3nnnc3N2)c1 (configuration not stated)	-9.14
COc1ccc(OC)c(C2C=C(c3ccc(C)c(C)c3)Nc3nnnn32)c1 (configuration not stated)	6.69
COc1ccc(C(=O)N(C)C2CCN(C)CC2)cc1S(=O)(=O)Nc1cc(Cl)ccc1Cl	-15.1
Cc1nc(=S)c2c([nH]1)-c1ccccc1CC21CCCCC1	6.17
Cc1ccc(C(=O)N/N=C/c2nc3ccccc3n2C)cc1	62.7
Cn1c(/C=N/O)nc2ccccc21	-6.75
Cc1ccc2cc(/C=N/NC(=O)c3ccccc3[N+](=O)[O-])c(Cl)nc2c1	-0.86
Cc1nn(CC(=O)Nc2ccccn2)c(C)c1[N+](=O)[O-]	-1.31
CN1C(=O)/C(=C/c2ccccc2Cl)Sc2ccc(C(=O)NCc3cccnc3)cc21	34.2
CCOc1cc(/C=C2/SC(=Nc3ccccc3)N(Cc3cccnc3)C2=O)ccc1OCC#N	-1.44
Cc1ccc(NC(=O)COc2ccc(/C=C3/SC(=Nc4ccccc4)N(Cc4cccnc4)C3=O)cc2)cc1	2.56
COc1cccc(C(=O)NCc2cccnc2)c1	-9.43
CCOc1ccc(/C=C2/Sc3ccc(C(=O)N4CCN(C(=O)c5ccco5)CC4)cc3N(C)C2=O)cc1OC	-1.76
COc1ccc(C(=O)NCc2cccnc2)cc1OC	-4.7
COc1ccc(N(C(=O)Nc2ccc(Cl)cc2)C2=NCCC2)cc1	-4.11
CCCN(CCC)CCCNC(=S)Nc1ccc2nc(N3CCN(C)CC3)cc(C)c2c1	-1.09
CCN(CC)C(NC(=O)Cc1ccccc1)C(Cl)(Cl)Cl (configuration not stated)	-7.35
Cc1sc2nc(-c3ccccc3)[nH]c(=O)c2c1-c1ccccc1	-4.26
O=c1[nH]c(-c2ccccn2)cc2ccccc12	-4.45
c1ccc(-c2nc3cc4ccccc4cc3[nH]2)nc1	-3.91
O=c1[nH]c(-c2ccccc2)nc2sc(-c3ccccc3)cc12	0.66
O=c1[nH]c(-c2cccnc2)nc2sc(-c3ccccc3)cc12	6.5

SMILES	inhibition [%]
c1ccc(-c2nc3ccccc3[nH]2)nc1	-3.79
O=c1[nH]c(-c2ccncc2)nc2ccccc12	-5.72
Cc1sc2nc(-c3ccncc3)[nH]c(=O)c2c1-c1ccccc1	-3.4
O=[N+]([O-])c1cc(C(F)(F)F)ccc1NCCCN1CCOCC1	7.61
COc1cc(C(=O)Nc2cc(C)cc(C)c2)c(-n2cnnn2)cc1OC	5.79
CCC(C)OC(=O)C1=C(C)O[C@]23OC(N)=C(C#N)[C@]12C(=O)c1ccccc13 (some centres not stated)	3.72
Clc1ccc(-c2ccn[nH]2)cc1	58.5
COC(=O)c1ccc(NS(=O)(=O)c2ccc3c(c2)oc(=O)n3C)cc1	-7.58
CCOC(=O)C1CCN(c2nc(C)cc(C)c2C#N)CC1	2.49
Cn1c(SC2=CS(=O)(=O)c3ccccc32)nc2ccccc21	54.9
Cc1cc(C)nc(SC2=CS(=O)(=O)c3ccccc32)n1	3.84
CCOC(=O)c1sc(NC(=O)CSc2nncn2C)nc1C	4.68
O=C(c1ccc(N2C(=O)C3C4c5ccccc5C(c5ccccc54)C3C2=O)cc1)N1CCOCC1 (configuration not stated)	-4.29
COC(=O)c1sc(OC)cc1OCc1ccc(C)cc1	-1.7
COc1ccccc1NC(=O)c1ccc([N+](=O)[O-])cc1[N+](=O)[O-]	3.09
CCC(NC(=O)c1ccc([N+](=O)[O-])cc1[N+](=O)[O-])c1ccccc1 (configuration not stated)	-5.13
CCSc1ccc(-c2nn(-c3ccccc3)cc2/C=C(/C#N)C(=O)NCCCOC)cc1	-5.12
CCCSc1ccc(-c2nn(-c3ccccc3)cc2/C=C(/C#N)C(=O)NCCCOC)cc1	-7.18
O=C(NCCCn1ccnc1)c1cn(-c2ccccc2)nc1-c1ccc(F)cc1	4.17
N#C/C(=C\c1ccc([N+](=O)[O-])cc1)C(=O)NCCCn1ccnc1	3.27
CSCCC(NS(=O)(=O)c1ccc(Cl)cc1)C(=O)OCC(=O)c1c(C)[nH]c2ccccc12 (configuration not stated)	-2.72
C/C=C(\C)C(=O)N1CC2(CC(c3cccc(NC(=O)CC(c4ccccc4)c4ccccc4)c3)=NO2)C[C@H]1C(N)=O (some centres not stated)	4.13
COc1ccccc1C(=O)C1CCCN(C(=O)CCC(=O)c2ccccc2)C1 (configuration not stated)	4.79

SMILES	inhibition [%]
O=C(CNc1cccc2ccccc12)N/N=C/C=C/c1ccco1	-2.95
CCOC(=O)c1c(C)n(-c2ccc(C)cc2)c2ccc(OCC(O)CN3CCN(C)CC3)cc12 (configuration not stated)	-2.8
CCOC(=O)c1c(C)n(-c2ccc(C)cc2)c2ccc(OCC(O)CNCC3CCCO3)cc12 (configuration not stated)	0.55
Cc1cccc(N(C(=O)C(F)(F)F)C(C(=O)NC2CCCCC2)c2cccs2)c1 (configuration not stated)	-0.05
O=C(/C=C/c1cccs1)Nc1nc(-c2ccccc2)cs1	-0.14
Cc1ccc(-c2csc(NC(=O)/C=C/c3cccs3)n2)cc1C	51.8
Cc1cccc(NC(=O)/C=C/c2cccs2)n1	-10.1
O=C(/C=C/c1cccs1)Nc1nccs1	-4.27
Cn1nc(C(=O)Nc2sccc2C(N)=O)ccc1=O	-1.96
COc1ccc2oc(=O)c(C(=O)N3CCN(c4ccccc4C)CC3)cc2c1	-3.36
O=C(N/N=C/c1sc(N2CCOCC2)nc1-c1ccccc1)c1ccccc1F	-7.96
N#C/C(=C\c1sc(N2CCOCC2)nc1-c1ccccc1)C(=O)Nc1cccc2ccccc12	49.2
COC(=O)c1ccc(-n2nnnc2SCc2nn[nH]n2)cc1	-5.62
Cn1c(N)c(C(=O)CSc2ncn[nH]2)c(=O)n(C)c1=O	-13.1
COc1ccc(Nc2c3c(nc4c(-c5ccccc5)c(C)nn24)CCC3)cc1	13.4
Cc1nn2c(NCCCN(C)C)c3c(nc2c1-c1ccccc1)CCCC3	10.8
Cc1nn2c(NCCN(C)C)c3c(nc2c1-c1ccccc1)CCC3	-3.03
Cc1nn2c(Nc3ccccc3)c3c(nc2c1-c1ccccc1)CCC3	7.77
COc1ccc(C(C)=O)cc1CSc1nnc(-c2ccncc2)n1C	-2.28
Cn1c(-c2csc(-c3cccc(C(F)(F)F)c3)n2)n[nH]c1=S	3.67
Cc1ccc(C(=O)NCCSC2CCCCC2)cc1S(=O)(=O)Nc1ccccc1	-1.4
O=C(NCc1cccnc1)C(C(=O)c1ccc(F)cc1)n1ccccc1=O (configuration not stated)	-8.48
CCC(=O)NCCc1nc2ccccc2n1CC(=O)c1ccccc1	-2.01
